Results: PubChem BioAssay AID1159580 (chemical genetic matrix, 2015)
In all, about 5,500 compounds went through this assay and about 2,000 (36%) were called active. Not shown: some 18% with an inconclusive outcome. Cut-off read from the data, not from the text of the source: active = normalized growth mostly below about 0.91 (no sharp cut-off); inconclusive = no clear call, values can overlap the other calls; inactive = mostly above about 0.92. The list shows a part of the results.

Test: chemical genetic growth profiling, strain panel (AID 1159580);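 note: tested at 20 µM; growth read once vehicle control cultures reached saturation at 30 °C; 1 = growth at the plate median or of vehicle wells; lower values mean less growth of the strain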
Conditions: growth OD

Measured: normalized growth

CCCCc1nc(Cl)c(CO)n1Cc1ccc(-c2ccccc2-c2nn[nH]n2)cc1
inactive: S. cerevisiae deletion strains, locus YJR075W, strain HOC1, active compounds read low 0.999 | S. cerevisiae deletion strains, locus YKL009W, strain mrt4, active compounds read low 0.985 | S. cerevisiae deletion strains, locus YKL068W, active compounds read low 0.997 | S. cerevisiae deletion strains, locus YKL085W, strain MDH1 (second series), active compounds read low 0.992 | S. cerevisiae deletion strains, locus YKL085W, strain MDH1, active compounds read low 0.992 | S. cerevisiae deletion strains, locus YKL160W, strain elf1, active compounds read low 0.991 | S. cerevisiae deletion strains, locus YKL190W, strain CNB1, active compounds read low 1.01 | S. cerevisiae deletion strains, locus YKR001C, strain vps1, active compounds read low 0.99 | S. cerevisiae deletion strains, locus YKR026C, strain gcn3, active compounds read low 0.988 | S. cerevisiae deletion strains, locus YKR091W, strain srl3, active compounds read low 0.991 | S. cerevisiae deletion strains, locus YLL001W, strain dnm1, active compounds read low 0.98 | S. cerevisiae deletion strains, locus YLL026W, active compounds read low 0.992 | S. cerevisiae deletion strains, locus YLL041C, strain sdh2, active compounds read low 0.992 | S. cerevisiae deletion strains, locus YLR027C, strain aat2, active compounds read low 0.993 | S. cerevisiae deletion strains, locus YLR039C, strain RIC1, active compounds read low 1.02 | S. cerevisiae deletion strains, locus YLR058C, strain SHM2, active compounds read low 0.997 | S. cerevisiae deletion strains, locus YLR102C, strain apc9, active compounds read low 0.994 | S. cerevisiae deletion strains, locus YLR113W, strain HOG1, active compounds read low 1.01 | S. cerevisiae deletion strains, locus YLR221C, strain rsa3, active compounds read low 0.987 | S. cerevisiae deletion strains, locus YLR258W, strain gsy2, active compounds read low 0.998 | S. cerevisiae deletion strains, locus YLR262C, strain YPT6 (second series), active compounds read low 0.995 | S. cerevisiae deletion strains, locus YLR262C, strain YPT6, active compounds read low 1.04 | S. cerevisiae deletion strains, locus YLR268W, strain sec22, active compounds read low 0.999 | S. cerevisiae deletion strains, locus YLR320W, strain mms22, active compounds read low 0.985 | S. cerevisiae deletion strains, locus YLR330W, strain CHS5, active compounds read low 1.01 | S. cerevisiae deletion strains, locus YLR342W, strain FKS1 (second series), active compounds read low 0.997 | S. cerevisiae deletion strains, locus YLR342W, strain FKS1, active compounds read low 1.01 | S. cerevisiae deletion strains, locus YLR357W, strain rsc2, active compounds read low 0.993 | S. cerevisiae deletion strains, locus YLR370C, strain arc18, active compounds read low 0.987 | S. cerevisiae deletion strains, locus YLR371W, strain rom2, active compounds read low 0.997 | S. cerevisiae deletion strains, locus YLR384C, strain iki3, active compounds read low 0.974 | S. cerevisiae deletion strains, locus YLR418C, strain cdc73, active compounds read low 1 | S. cerevisiae deletion strains, locus YML016C, strain PPZ1, active compounds read low 1 | S. cerevisiae deletion strains, locus YML032C, strain rad52, active compounds read low 1 | S. cerevisiae deletion strains, locus YML120C, strain ndi1, active compounds read low 0.981 | S. cerevisiae deletion strains, locus YML124C, strain tub3, active compounds read low 0.997 | S. cerevisiae deletion strains, locus YMR058W, strain fet3, active compounds read low 1 | S. cerevisiae deletion strains, locus YMR078C, strain ctf18, active compounds read low 0.999 | S. cerevisiae deletion strains, locus YMR125W, strain sto1, active compounds read low 0.982 | S. cerevisiae deletion strains, locus YMR129W, active compounds read low 0.994 | S. cerevisiae deletion strains, locus YMR205C, strain PFK2, active compounds read low 0.998 | S. cerevisiae deletion strains, locus YMR223W, strain ubp8, active compounds read low 1 | S. cerevisiae deletion strains, locus YMR231W, strain pep5, active compounds read low 0.982 | S. cerevisiae deletion strains, locus YMR263W, strain SAP30, active compounds read low 1.02 | S. cerevisiae deletion strains, locus YMR307W, strain GAS1, active compounds read low 0.911 | S. cerevisiae deletion strains, locus YNL067W, strain RPL9B, active compounds read low 1.02 | S. cerevisiae deletion strains, locus YNL071W, strain lat1, active compounds read low 1 | S. cerevisiae deletion strains, locus YNL128W, strain TEP1, active compounds read low 1.01 | S. cerevisiae deletion strains, locus YNL153C, strain GIM3, active compounds read low 1.01 | S. cerevisiae deletion strains, locus YNL183C, strain NPR1, active compounds read low 1.01 | S. cerevisiae deletion strains, locus YNL209W, strain ssb2, active compounds read low 0.979 | S. cerevisiae deletion strains, locus YNL233W, strain BNI4, active compounds read low 1.02 | S. cerevisiae deletion strains, locus YNL248C, strain rpa49, active compounds read low 0.996 | S. cerevisiae deletion strains, locus YNL250W, strain rad50, active compounds read low 0.993 | S. cerevisiae deletion strains, locus YNL271C, strain bni1, active compounds read low 0.995 | S. cerevisiae deletion strains, locus YNL298W, strain CLA4, active compounds read low 0.989 | S. cerevisiae deletion strains, locus YNL307C, strain MCK1, active compounds read low 1.02 | S. cerevisiae deletion strains, locus YNL322C, strain KRE1 (second series), active compounds read low 0.971 | S. cerevisiae deletion strains, locus YNL322C, strain KRE1, active compounds read low 1.01 | S. cerevisiae deletion strains, locus YNR049C, strain mso1, active compounds read low 0.985 | S. cerevisiae deletion strains, locus YNR052C, strain pop2, active compounds read low 0.99 | S. cerevisiae deletion strains, locus YOL006C, strain TOP1, active compounds read low 1.04 | S. cerevisiae deletion strains, locus YOL012C, strain htz1 0.901 | S. cerevisiae deletion strains, locus YOL147C, strain pex11, active compounds read low 1 | S. cerevisiae deletion strains, locus YOR001W, strain rrp6, active compounds read low 0.978 | S. cerevisiae deletion strains, locus YOR061W, strain CKA2, active compounds read low 1.01 | S. cerevisiae deletion strains, locus YOR069W, strain VPS5, active compounds read low 1 | S. cerevisiae deletion strains, locus YOR070C, strain gyp1, active compounds read low 0.986 | S. cerevisiae deletion strains, locus YOR080W, strain dia2, active compounds read low 0.978 | S. cerevisiae deletion strains, locus YOR083W, strain WHI5, active compounds read low 0.981 | S. cerevisiae deletion strains, locus YOR106W, strain vam3, active compounds read low 1 | S. cerevisiae deletion strains, locus YOR136W, strain idh2, active compounds read low 1 | S. cerevisiae deletion strains, locus YOR144C, strain elg1, active compounds read low 1 | S. cerevisiae deletion strains, locus YOR184W, strain ser1, active compounds read low 1 | S. cerevisiae deletion strains, locus YOR231W, strain MKK1, active compounds read low 0.965 | S. cerevisiae deletion strains, locus YOR265W, strain rbl2, active compounds read low 0.999 | S. cerevisiae deletion strains, locus YOR270C, strain vph1, active compounds read low 0.97 | S. cerevisiae deletion strains, locus YOR290C, strain snf2, active compounds read low 1 | S. cerevisiae deletion strains, locus YOR316C, strain cot1, active compounds read low 0.999 | S. cerevisiae deletion strains, locus YPL051W, strain arl3, active compounds read low 0.99 | S. cerevisiae deletion strains, locus YPL055C, strain LGE1, active compounds read low 1.01 | S. cerevisiae deletion strains, locus YPL078C, strain atp4, active compounds read low 0.985 | S. cerevisiae deletion strains, locus YPL106C, strain sse1, active compounds read low 0.964 | S. cerevisiae deletion strains, locus YPL240C, strain hsp82, active compounds read low 1.02 | S. cerevisiae deletion strains, locus YPL241C, strain CIN2, active compounds read low 1.01 | S. cerevisiae deletion strains, locus YPL256C, strain CLN2, active compounds read low 0.967 | S. cerevisiae deletion strains, locus YPR119W, strain clb2, active compounds read low 0.995 | S. cerevisiae deletion strains, locus YPR141C, strain kar3, active compounds read low 1 | S. cerevisiae deletion strains, locus YPR163C, strain tif3, active compounds read low 1.01 | S. cerevisiae deletion strains, locus YPR167C, strain met16, active compounds read low 0.998 | S. cerevisiae deletion strains, strain wtn01, active compounds read low 0.989 | S. cerevisiae strains, strain wild type, active compounds read low 1.01
